Measurements from PubChem BioAssay.
Activity calls are given as the source filed them. Unless noted, how the calls were made is not given here.

Assays:
[1] = test system: XIP peptide (Xip251-270) binding; assay: XIP fragment 251-270 binding compounds – biochemical, small-molecule microarray, fluorescence 635/667 nm, 0.1 µg/mL protein, primary screen (AID 1182); details: fluorescent protein binding, 635 nm, higher = more signal, called active from +8 up or from −8 down
[2] = test system: XIP peptide (Xip251-270); assay: compounds binding XIP fragment 251-270 – biochemical, small-molecule microarray, fluorescence 635/667 nm, 0.5 µg/mL protein, primary screen (AID 1183); details: fluorescence 635 nm, higher = more signal
[3] = blood-stage malaria parasite viability loss – strain 3D7, DAPI fluorescence, 100 nL, primary screen (AID 1184);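 further: parasites grown inside human red blood cells in medium with human serum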; details: P. falciparum 3D7 growth, 3 d, higher = more signal
[4] = molecular target: Homeobox protein Hox-A13 (Mus musculus) (UniProt Q62424); assay: disruptors of Hoxa13 oligonucleotide interaction – biochemical, fluorescence polarization, labeled oligonucleotide, primary screen (AID 1185); details: Hoxa13:DNA binding, 15 min, higher = more signal, called active from +8 up or from −8 down
Chain of Homeobox protein Hox-A13 (Mus musculus) (Q62424 whole entry, looked up): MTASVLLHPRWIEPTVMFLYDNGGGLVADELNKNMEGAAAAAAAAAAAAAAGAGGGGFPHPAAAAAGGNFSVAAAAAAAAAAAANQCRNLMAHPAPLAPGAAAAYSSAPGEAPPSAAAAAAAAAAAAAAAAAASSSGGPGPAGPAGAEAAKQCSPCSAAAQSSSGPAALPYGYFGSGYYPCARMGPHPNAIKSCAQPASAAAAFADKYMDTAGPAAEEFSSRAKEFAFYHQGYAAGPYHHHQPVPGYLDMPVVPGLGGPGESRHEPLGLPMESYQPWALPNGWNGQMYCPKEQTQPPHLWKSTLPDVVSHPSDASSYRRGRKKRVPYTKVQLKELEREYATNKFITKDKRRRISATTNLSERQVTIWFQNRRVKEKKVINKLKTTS

[5] = blockers of DNA damage checkpoint Chk1 activation – imaging, HeLa, hydroxyurea, phospho-Chk1 antibody, percent positive cells, primary screen (AID 1186); details: hydroxyurea-induced phospho-Chk1 immunofluorescence imaging, higher = more signal
[6] = blockers of DNA damage checkpoint Chk1 activation – imaging, HeLa, hydroxyurea, phospho-Chk1 nuclear intensity, primary screen (AID 1187); details: hydroxyurea-induced phospho-Chk1 immunofluorescence imaging, higher = more signal

Compound	composite z-score [1]	composite z-score [2]	z-score [3]	z-score [4]	z-score [5]	z-score [6]
CO[C@H]1O[C@H](CO)[C@@H](OC(=O)CCc2ccccc2)[C@@H]2OC(=O)[C@@H](Cc3ccc4ccccc4c3)C/C=C/C[C@H](Cc3ccc4ccccc4c3)C(=O)O[C@@H]12	0.204 (inactive)	0.448	-2.13	-4.15 (inactive)	-0.267 (inactive)	-0.343 (inactive)
CC[C@H]1C2=C3C(CC[C@H]4C(OCc5ccc(F)cc5C(F)(F)F)OC[C@](C)([C@@H]34)N(C(=O)OC(C)(C)C)C2)C(COC(C)=O)C1COC(C)=O (some centres not stated)	0.28 (inactive)	0.633	-1.24	-3.07 (inactive)	0.127 (inactive)	0.294 (inactive)
NCCCCCCNC(=O)[C@@H]1C[C@@H]2C(=O)NCC(=O)N2[C@@H]1c1cccc(OCCO)c1	0.592 (inactive)	0.354	0.418	-1.96 (inactive)	0.13 (inactive)	0.118 (inactive)
COc1ccc([Si](C)(C)[C@H]2[C@H](CCO)O[C@@]3(C(=O)N(Cc4ccccc4)c4ccc(NC(=O)[C@H](C)O)cc43)[C@@H]2C)cc1	-0.0359 (inactive)	-0.313	-2.6	-5.67 (inactive)	-1.59 (inactive)	-0.751 (inactive)
[N-]=[N+]=NCc1ccccc1C[C@]1(C(=O)N2CCCCC2)COC(c2ccc(OCCCO)cc2)=N1	-0.061 (inactive)	0.652	-2.29	-6.04 (inactive)	-0.749 (inactive)	-0.928 (inactive)
C=CCNC(=O)[C@@H]1[C@H]2C(=O)O[C@H](c3ccccc3)[C@H](c3ccccc3)N2[C@H](c2ccc(OCCO)cc2)[C@@]12C(=O)Nc1ccc(C#CCNC(N)=O)cc12	2.5 (inactive)	0.561	0.175	-3.63 (inactive)	0.286 (inactive)	0.0132 (inactive)
O=C1c2ccccc2[C@@]2(Cc3ccccc3N(CC(F)(F)F)C2=O)[C@H](c2ccc(CO)cc2)N1Cc1ccccc1	-0.158 (inactive)	-0.48	-1.17	1.26 (inactive)	-0.191 (inactive)	-0.494 (inactive)
COc1c(C)cc(-c2cc3c(c(CCc4ccccc4)n2)[Si](C(C)C)(C(C)C)O[C@H]3c2ccccc2)cc1C	-0.0596 (inactive)	0.0209	-2.29	1.6 (inactive)	-0.0936 (inactive)	0.0911 (inactive)
COCCOC(=O)N1C(=O)[C@@]2(c3ccccc31)[C@H](C(=O)Nc1nc3ccccc3s1)[C@H]1C(=O)O[C@H](c3ccccc3)[C@H](c3ccccc3)N1[C@@H]2c1ccccc1OCCO	0.238 (inactive)	0.801	-1.68	-0.587 (inactive)	0.152 (inactive)	0.367 (inactive)
COCCCNC(=O)[C@@]1(CCC(=O)OC(C)(C)C)N=C(c2ccc(OCCCO)cc2)O[C@H]1c1ccccc1	0.809 (inactive)	0.754	-0.0488	-4.75 (inactive)	0.185 (inactive)	0.633 (inactive)
CCCCCN1CC=CC23O[C@@H]4/C=C\CCCOC(=O)C4[C@H]2C(=O)N(CCCCCO)[C@@H]3C1=O (some centres not stated)	0.388 (inactive)	0.199	0.0701	-4.75 (inactive)	0.726 (inactive)	0.576 (inactive)
C=CC[C@@]1(C(=O)NCCCOC)N=C(c2ccc(OCCCO)cc2)O[C@@H]1c1ccccc1CN=[N+]=[N-]	0.204 (inactive)	0.44	-2.25	-5.2 (inactive)	-0.551 (inactive)	-0.721 (inactive)
C=CC[C@H](OC(=O)Nc1ccc(SC)cc1)c1ccc(O)c(F)c1	1.07 (inactive)	-0.193	-0.249	-0.845 (inactive)	0.355 (inactive)	0.417 (inactive)
CCCC1(C(=O)OC)C=C2C(=C(C(C)C)C(=O)C2C)CN1 (configuration not stated)	-0.275 (inactive)	-0.619	0.77	-6.18 (inactive)	0.493 (inactive)	0.473 (inactive)
CC(C)c1ccc(NN2C(C(O)C3=C[C@H]4C[C@@H](C3)C4(C)C)C=CC3C(=O)N(c4ccccc4)C(=O)C32)cc1 (some centres not stated)	1.35 (inactive)	0.464	-0.0979	-2.33 (inactive)	-0.0307 (inactive)	-0.257 (inactive)
O=C1C2C=CC(C(O)C(c3ccccc3)c3ccccc3)N(Nc3ccccc3F)C2C(=O)N1c1ccccc1 (configuration not stated)	0.814 (inactive)	0.768	-0.373	-2.65 (inactive)	0.837 (inactive)	0.29 (inactive)
CC(C)N1C(=O)[C@@]2(Cc3ccccc31)c1ccccc1C(=O)N(Cc1ccccc1)[C@H]2c1ccc(CO)cc1	-0.205 (inactive)	-0.0467	-0.32	-0.075 (inactive)	0.273 (inactive)	0.685 (inactive)
